Consider 38 compounds from PubChem BioAssay (NCI).

The panel holds about 83,000 compounds, 20% with a hit somewhere; the sample as a whole holds those more often.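 A percent growth of 40 corresponds to 60% growth inhibition; 0 means no net growth; -100 means all cells died. Active threshold: below 10.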 Activity calls are given as the source filed them.

The first test relates to A498 renal. Kind of test: NCI-60 one-dose screen, 48 h (100 = growth as untreated, 0 = no growth, -100 = all killed). As to conditions: 10 µM unless noted.
For `COc1cc2cc(Oc3ccc(NC(=O)c4cccc(C(F)(F)F)c4)cc3)c(C)nc2cc1OCCN1CCCCC1`, the growth is 78.6% (inactive).
As for `Cc1sc2c(c1C)c(=O)nc1c(-c3nc(-c4ccc(F)cc4)no3)n[nH]n12`, the growth was 98.6% (inactive).
Turning to `COc1ccc(NC2=C(Cl)C(=O)C(C)=C(C)C2=O)cc1OC`, the growth was 93.2% (inactive).
As for `Cc1ccc2c(n1)C(=O)C(Cl)=C(Nc1cccc(C(C)C)c1)C2=O`, the growth was 71.4% (inactive).
As for `O=C(CSc1nnc(-c2ccc3nc(-c4ccc(Cl)cc4)[nH]c3c2)o1)Nc1ccc(C(=O)/C=C/c2ccc(Cl)cc2)cc1`, the growth was 90.1% (inactive).
Take `CCOc1ccc2nc(NC(=O)c3ccc(C(F)(F)F)cc3)sc2c1`: the growth is 95.7% (inactive).

The subject of a further test is CCRF-CEM leukemia. The test is described as above. As to conditions: 10 µM unless noted.
With `Cn1ccnc1C(=O)/C=C/c1ccc(NC(=O)Nc2ccc(Cl)cc2)cc1`, the growth was 62.9% (inactive).
Turning to `C#Cc1nc(C2=C(C)/C(=N/OCc3ccccc3)CC2)cs1`, the growth was -30.2% (active).
With `COc1ccc(-n2c(SCC(=O)Nc3ccc(-c4nc5ccccc5[nH]4)cc3)nc3ccccc3c2=O)cc1`, the growth is 25.7% (inactive).
For `COc1cc(OC)c(S(=O)(=O)NNC(=O)c2ccncc2)cc1C(=O)/C=C/c1ccc(C)cc1`, the growth was 8.66% (active).
As for `COC(=O)C(C)NS(=O)(=O)/N=C1\NC(=O)NC1=C(Cl)Cl` (centres undefined), the growth was 95.9% (inactive).
On to `COc1ccc(C(=O)/C=C/c2ccc(Oc3nc(NCCO)nc(N4CCOCC4)n3)c(OC)c2)cc1`, for which the growth was 9.43% (active).
On the same count and under the same terms, next, `NS(=O)(=O)c1cccc(Nc2nc(SCC(=O)c3ccc(Br)cc3)nc3ccccc23)c1`: 68.6% (inactive); `O=C(N/N=C/c1ccc([N+](=O)[O-])o1)c1[nH]c2ccc(Br)cc2c1-c1ccccc1`: 7.85% (active); `O=C(N/N=C/c1cccs1)c1[nH]c2ccc(Br)cc2c1-c1ccccc1`: 8.56% (active).
In the case of `COc1cc2cc(Oc3ccc(NC(=O)c4cccc(C(F)(F)F)c4)cc3)c(C)nc2cc1OCCN1CCCCC1`, the growth is 6.44% (active).
As for `Cc1sc2c(c1C)c(=O)nc1c(-c3nc(-c4ccc(F)cc4)no3)n[nH]n12`, the growth is 104% (inactive).
Turning to `N#Cc1nc(-c2ccccc2)oc1N1CC[C@@H](CO)C1`, the growth was 93.6% (inactive).
Turning to `Cn1ccnc1C(=O)/C=C/c1ccc(NC(=O)Nc2ccc(F)cc2)cc1`, the growth was 12.6% (inactive).
`COc1ccc(NC2=C(Cl)C(=O)C(C)=C(C)C2=O)cc1OC`: the growth is 15.3% (inactive).
Still for that read-out and setting: next, `NS(=O)(=O)c1ccc(Nc2nc(Nc3ccccc3)nc(-n3nc(-c4ccccc4)cc3-c3ccccc3)n2)cc1`: 10.7% (inactive).
As to `C#Cc1nc(C2=C(C)C(O)/C(=N/O)C2)cs1` (centres undefined), the growth is -27.7% (active).
With `Cc1ccc2c(n1)C(=O)C(Cl)=C(Nc1cccc(C(C)C)c1)C2=O`, the growth was 14.8% (inactive).
Turning to `CN1CCc2c(sc3ncnc(N/N=C/c4ccc(Cl)c(Cl)c4)c23)C1`, the growth is 8.1% (active).
Regarding `O=C(CSc1nnc(-c2ccc3nc(-c4ccc(Cl)cc4)[nH]c3c2)o1)Nc1ccc(C(=O)/C=C/c2ccc(Cl)cc2)cc1`, the growth is 86.4% (inactive).
`O=C(N/N=C/c1ccc(Br)s1)c1[nH]c2ccc(Br)cc2c1-c1ccccc1`: the growth is 9.08% (active).
Take `C#Cc1nc(C2=C(C)C(O)CC2)cs1` (centres undefined): the growth is 102% (inactive).
Consider `O=C(N/N=C/c1ccc[nH]1)c1[nH]c2ccc(Br)cc2c1-c1ccccc1`, for which the growth is 5.27% (active).
As to `COc1ccc(/C=N/NC(=O)c2[nH]c3ccc(Br)cc3c2-c2ccccc2)s1`, the growth was 9.96% (active).
On the same count and under the same terms, the same measure for `C/C(=N\NC(N)=O)c1c(O)sc(=O)[nH]c1=O`: 100% (inactive); for `C#Cc1nc(C2=C(C)C(=O)/C(=N/OC(C)=O)C2)cs1`: 80.8% (inactive).
For `Cn1ccnc1C(=O)/C=C/c1ccc(NC(=O)Nc2ccccc2)cc1`, the growth is 7.34% (active).
On to `COc1cc(/C=C/C(=O)c2cc(OC)c(OC)c(OC)c2)ccc1OCc1ccccc1`, for which the growth was 4.39% (active).
As to `CC(O)C(NC(=O)C1CCCN1C(=O)CNC(=O)C1CC(=O)NCC(=O)NC(Cc2c[nH]c3ccccc23)C(=O)NC(Cc2ccc(O)cc2)C(=O)NCC(=O)NC(CO)C(=O)NC(CCC(N)=O)C(=O)NC(Cc2c[nH]c3ccccc23)C(=O)N1)C(=O)NCC(=O)NC(CCC(N)=O)C(=O)NC(CCCNC(=N)N)C(=O)NC(CC(=O)O)C(=O)O` (centres undefined), the growth was 94.7% (inactive).
On to `COc1cc(/C=C/C(=O)c2cc(OC)c(OC)c(OC)c2)ccc1OCc1ccc(F)cc1`, for which the growth is 5.5% (active).
Take `O=C(N/N=C/c1ccc([N+](=O)[O-])s1)c1[nH]c2ccc(Br)cc2c1-c1ccccc1`: the growth is 16.1% (inactive).
Regarding `N#Cc1c(-c2ccc(Cl)cc2)nc2c(-c3ccccc3)c(Nc3ccccc3)nn2c1N`, the growth is 67.9% (inactive).
The same measure, in the same setting: the same measure for `O=C(Oc1ccc2ccc(=O)oc2c1)c1ccc(Cl)cc1`: 103% (inactive); for `C#Cc1nc(C2=C(C)C(OC(=O)CCC(=O)O)CC2)cs1` (centres undefined): 93.9% (inactive); for `C#Cc1nc(C2=C(C)C(=N\O)/C(=N/O)C2)cs1`: 87.1% (inactive).
Still for that read-out and setting: next, `O=C(N/N=C/c1ccco1)c1[nH]c2ccc(Br)cc2c1-c1ccccc1`: 15.6% (inactive); `COC(=O)C(Cc1ccccc1)NS(=O)(=O)/N=C1\NC(=O)NC1=C(Cl)Cl` (centres undefined): 37.8% (inactive); `N#Cc1ccc(/C=N/NC(=O)c2[nH]c3ccc(Br)cc3c2-c2ccccc2)s1`: 9.74% (active).
`CCOc1ccc2nc(NC(=O)c3ccc(C(F)(F)F)cc3)sc2c1`: the growth was 92.1% (inactive).
